Compounds without any hit were thinned out: in the full panel of roughly 79,000, 15% have a hit. Values without a mark were called inactive. Calls of active or inactive are those of the source. Rule as the data show it: active = growth inhibition above about 70%; inactive = the rest.
Assays:
[1] = NCI Yeast Anticancer Drug Screen. Data for the rad50 strain (AID 155);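 also: 0% = growth of vehicle-only cultures of the same strain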; details: S. cerevisiae rad50 strain growth inhibition; at 50.0 µM; hits give high values
Outline: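 Compounds were tested on a yeast strain with an engineered DNA damage repair alteration; the reported value is growth inhibition normalised to vehicle treatment.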

[2] = NCI Yeast Anticancer Drug Screen. Data for the mec2-1 strain (AID 157); details: S. cerevisiae mec2-1 strain, at 50.0 µM, hits give high values
Outline: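 Compounds were applied to mec2-1 yeast cells. Their growth was then compared with that of vehicle-treated cultures to give growth inhibition.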

[3] = NCI Yeast Anticancer Drug Screen. Data for the sgs1 mgt1 strain (AID 161);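 also: 0% = growth of cultures given vehicle only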; details: S. cerevisiae sgs1 mgt1 strain, at 50.0 µM, hits give high values
Outline: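 Growth of a repair-deficient yeast mutant was monitored after compound treatment and expressed as inhibition relative to vehicle-treated cultures.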

[4] = NCI Yeast Anticancer Drug Screen. Data for the cln2 rad14 strain (AID 165);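 also: 0% = growth equal to vehicle treated cultures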; details: S. cerevisiae cln2 rad14 strain, at 50.0 µM, hits give high values
Outline: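 Strain: cln2 rad14 yeast, altered in cell cycle control and DNA damage repair. Read-out: growth inhibition vs vehicle.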

[5] = NCI Yeast Anticancer Drug Screen. Data for the bub3 strain (AID 167); details: S. cerevisiae bub3 mutant strain, at 50.0 µM, hits give high values
Outline: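 Growth of a checkpoint-deficient yeast mutant is measured after compound exposure. Values represent inhibition relative to vehicle.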

[6] = NCI Yeast Anticancer Drug Screen. Data for the mlh1 rad18 strain (AID 175); details: S. cerevisiae mlh1 rad18 strain growth inhibition; at 50.0 µM; hits give high values
Outline: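 A repair-deficient yeast strain is exposed to test compound, and growth is scored relative to vehicle-treated controls.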

Row | SMILES | growth inhibition [1] | growth inhibition [2] | growth inhibition [3] | growth inhibition [4] | growth inhibition [5] | growth inhibition [6]
1 | Cc1cc2c(C(C)C)c(O)c(O)c(C=Nc3ccc(-c4ccccc4)cc3)c2c(O)c1-c1c(C)cc2c(C(C)C)c(O)c(O)c(C=Nc3ccc(-c4ccccc4)cc3)c2c1O | -24.2% | -10.4% | -24.2% | -15.2% | -8.5% | -7.4%
2 | CC(/C=N/Nc1ccccc1)=N\N=c1/scc(-c2ccc(Cl)cc2)n1-c1ccc(Cl)cc1 | 22.4% | 4.65% | 13.9% | -0.2% | 11.1% | 27.9%
3 | NN(c1ccccc1)c1ccccc1 | 23.5% | 6.45% | 35.5% | 25.9% | 24.2% | 19.1%
4 | O=C(Nc1ccn(C2CCC(CO)O2)c(=O)n1)c1ccccc1 (configuration not stated) | 35.8% | -3.05% | -16.7% | -23.8% | 4.25% | -7.55%
5 | N#CC(c1ccccc1)C1CCN(Cc2ccccc2)CC1 (configuration not stated) | 45.8% | 20.8% | 48.1% | 47.8% | 45.8% | 33.1%
6 | O=C(O)c1[nH]c(=O)[nH]c(=O)c1CN1CCCCC1 | -39.8% | -21.6% | -15.1% | -29.9% | -23.4% | -0.75%
7 | CC(=O)Nc1cc(C(C)=O)ccc1O | 0.95% | -0.5% | -3.95% | -32.7% | -14% | 6.6%
8 | CC(Sc1ncnc2[nH]ncc12)C(N)=O (configuration not stated) | -22.5% | -16.4% | -18.4% | -6.6% | 5% | 0.95%
9 | CC(=O)Nc1cc(F)c2c(c1F)Cc1cc(F)ccc1-2 | 15.1% | 21.9% | 11.7% | -63.4% | 5.15% | 7.95%
10 | CC(=O)Nc1cccc(/C=C/C=C/c2cccc([N+](=O)[O-])c2)c1 | 89.3% (active) | 91.2% (active) | 93.5% (active) | 81.1% (active) | 91.3% (active) | 91.2% (active)
11 | COc1cc([N+](=O)[O-])ccc1N=Cc1cccs1 | 19.4% | 22.8% | 34% | 0.25% | 18.3% | 27.9%
12 | Cc1ccc(C2(C#N)CCCC2)cc1 | 5.55% | -1% | 12% | 3.85% | 15.6% | 4.7%
13 | CCC/C=C/c1cc2c(cc1O)CC[C@@H]1[C@@H]2CC[C@]2(C)[C@@H](O)CC[C@@H]12 | 19.2% | 16.4% | 45.6% | 35.4% | 41.3% | 23.9%
14 | CC(=O)C1OC1c1ccccn1 (configuration not stated) | -5.15% | 3.7% | -9.5% | 55.8% | 3.4% | 3.35%
15 | CN1C2CCC1/C(=C/c1cccc3c1OCO3)C(=O)/C2=C\c1cccc2c1OCO2 | 27.8% | 19.8% | 20.4% | -52% | 32.3% | 27.1%
16 | CC(=O)OCCn1c2ccccc2nc2cc3c(cc21)c(Cl)c(=O)c1ccccc13 | 29.6% | 14.3% | 21.1% | 25.6% | -1.6% | 13.4%
17 | NNC(=O)CC(=O)Nc1ccccc1F | -7.9% | -16.9% | -6.4% | 7.15% | 0.85% | -2.85%
18 | CC1=C2C(=O)O[C@@H](c3ccoc3)[C@]2(C)CCC1 | 15.3% | -6.8% | 14.1% | -8.9% | 0.35% | 16.6%
19 | Cc1ccccc1C(=O)N1CCOCC1 | -10.9% | 3.7% | -0.1% | -13.4% | 16.1% | 21.4%

Row | SMILES | growth inhibition [1] | growth inhibition [2] | growth inhibition [3] | growth inhibition [4] | growth inhibition [5] | growth inhibition [6]
20 | O=C(Nc1ccc(CCO)cc1)Nc1ccc(Cl)cc1[N+](=O)[O-] | -6.35% | 34.9% | 25.8% | -18.7% | 21.6% | 17.6%
21 | [N-]=[N+]=NC(=O)c1ccc(S(=O)(=O)c2ccc(F)cc2)cc1 | 13.4% | 21.8% | 7.6% | 7.85% | 3% | 38.5%
22 | Cc1c(C)c(C(=O)O)c(C)c(C)c1C(=O)O | 25.9% | -8.1% | 17.9% | 9.1% | 24.4% | 0.05%
23 | Cc1cc(N=Nc2ccc(N=Nc3ccc(S(=O)(=O)O)cc3)cc2)cc(C(=O)O)c1O | 12% | -9.4% | -2.85% | -8% | -19.7% | 4.25%
24 | Cc1ccc(C(C)[N+](=O)[O-])cc1 (configuration not stated) | 13.2% | 18.1% | 18.4% | -13.7% | 0.45% | 18.2%
25 | CCC1(CC)NC(=S)NC1=S | 24.5% | 7.4% | 26.4% | 10% | 16.4% | 20%
26 | CCOC(=O)c1ccc(NC(C)=O)cc1 | 18% | 9.2% | 9.3% | -5.45% | -4.45% | 12.1%
27 | CCOC(=O)c1c(SCCO)n(-c2ccccc2)c(=S)n(-c2ccccc2)c1=O | -22.7% | -25.2% | -22.7% | 1.75% | -13.3% | -19.4%
28 | CCCCNc1nc2c(=O)n(C)c(=O)n(C)c2s1 | -6.3% | -0.6% | -3.1% | -17.4% | -5.9% | 9.75%
29 | CCCCCCCCCCCCCCO | 21.9% | -22.8% | -19.7% | -54.8% | 1.3% | 16.9%
30 | Clc1ccc2nc(/C=C/c3ccccc3)ccc2c1 | -10.7% | -4.2% | -9.4% | 3.35% | 6.9% | -15.7%
31 | [N-]=[N+]=NS(=O)(=O)CCc1ccc(Cl)cc1 | 4.55% | -3.95% | -12.4% | -55% | -17.9% | 4.85%
32 | c1ccc(COc2ccc(OCc3ccccc3)cc2)cc1 | -1.5% | 3.8% | 13.1% | -31.6% | -10.2% | 3%
33 | CC(NC(=O)C(N)CC(=O)O)NC(=O)C1CCC1 (configuration not stated) | -39.9% | -48.1% | -19.2% | 24.6% | 8.6% | -35.8%
34 | O=C(O)CCc1ccc2ccccc2n1 | 6.3% | -6.6% | -19.8% | -0.05% | -20.6% | -20.2%
35 | CC(C)(C)C(=O)[CH-]C(=O)C(C)(C)C.CC(C)(C)C(=O)[CH-]C(=O)C(C)(C)C.CN(C)c1ccc([O-])cc1.CN(C)c1ccc([O-])cc1.[Ti+4] | -20.8% | -16.5% | -12.2% | 12.2% | 5.4% | -11.2%
36 | COc1cccc2c1C(=O)c1c(O)c3c(c(O)c1C2=O)CC(O)(C(O)CO)CC3OC1CC(N2CCSCC2)C(O)C(C)O1 (configuration not stated) | 87.7% (active) | 87.5% (active) | 88% (active) | 84% (active) | 85.8% (active) | 90.3% (active)
37 | COc1cc(O)c2c(c1)C(=O)C1=C(C2=O)C(O)C[C@@](C)(O)C1 (some centres not stated) | 89.2% (active) | 90.2% (active) | 92% (active) | 75.5% (active) | 91.2% (active) | 90% (active)

From PubChem BioAssay (NCI)
